# Measurements reported in PubChem BioAssay AID652104 (National Center for Advancing Translational Sciences (NCATS), 2013).
# Several values for one entry are separate records, joined by “and”; a condition that tells them apart may be missing. Identical values can stand only once. About 7,200 (1.8%) of roughly 410,000 compounds were called active. Roughly 7% stayed inconclusive and do not appear here. Calls follow the shape of the dose curve; as a rule, active = well fitted activation curve with a large enough effect; inconclusive = small, poorly fitted or top-dose-only effect, or another doubt; inactive = no such curve, though single readings can be large or run the other way. The full list was thinned out, with actives kept by preference.
# Assay: qHTS of TDP-43 Inhibitors; also: nearly all actives have a fitted effect of over 50% in size; as to growth rescue (activation): % of control where 0% means no effect
# Conditions: TDP-43 expressing yeast growth rescue, BacTiter-Glo, 24 h; series mostly up to 46.1 µM; growth rescue (activation): at the top concentration
# How it was run: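 In this qHTS, compounds that restore growth of yeast expressing TDP-43 appear as activators. Cells (OD600=0.02, galactose medium, raffinose-pregrown) are incubated with compound 24 hr at 30 deg C and growth is quantified by BacTiter-Glo.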
# Potency is read from the fitted curve at half-maximal effect.
SMILES,growth rescue (activation),Potency
O=C(c1ccc(N2CCOCC2)c([N+](=O)[O-])c1)N1CCN(c2ccccc2F)CC1,–,14.1 µM (active)
Cc1ccc2nc(COc3ccc(NC(=O)COc4ccccc4F)cc3)cc(=O)n2c1,-13.1% (inactive),–
O=C(COc1ccc(F)cc1Br)NCC1COc2ccccc2O1 (configuration not stated),–,22.4 µM (active)
Cc1ccc(SCC(=O)Nc2ccc3oc(-c4ccccc4C)nc3c2)cc1,17.9% (inactive),–
Cc1ccc(NC(=O)C(=O)NCC(c2cccnc2)N2CCOCC2)cc1 (configuration not stated),20.9% (inactive),–
Cc1c(C(=O)N2CCCC2)oc2c1-c1nn(CC(=O)NCc3ccc(OC(C)C)cc3)cc1CC2,–,20 µM (active)
O=C1C2C3C=CC(C3)C2C(=O)N1c1ccc(S(=O)(=O)Nc2nccs2)cc1 (configuration not stated),-11.2% (inactive),–
Cc1ccccc1S(=O)(=O)NC(=O)C1(C)CCN1C(=O)C1(c2ccccc2)CCCC1 (configuration not stated),–,35.5 µM (active)
Cc1ccccc1S(=O)(=O)NC(=O)C1(C)CCN1C(=O)C1(c2ccc(Cl)cc2)CC1 (configuration not stated),–,28.2 µM (active)
CCS(=O)(=O)N1CCN(C(=O)c2cccs2)CC1,3.6% (inactive),–
Cc1nc2ccc(S(=O)(=O)NC(C(=O)NCc3ccccc3Cl)C(C)C)cc2s1 (configuration not stated),23.9% (inactive),–
O=C(NCC(c1ccc(Cl)cc1)N1CCOCC1)c1ccccc1F (configuration not stated),1.5% (inactive),–
Cc1cccc(NC(=O)c2cc3c(C)nn(-c4ccccc4)c3s2)c1,–,35.5 µM (active)
Cc1c(Cl)cccc1NC(=O)C1CCCN(c2ncnc3onc(C)c23)C1 (configuration not stated),7.94% (inactive),–
O=C(COC(=O)c1cccc(Cl)c1)NC1CCCCCCC1,–,22.4 µM (active)
COc1ccc(S(=O)(=O)c2c(Nc3ccc(C)cc3)sc(C(=O)c3ccc(C)cc3)c2N)cc1,12.2% (inactive),–
CN(C)C(CNC(=O)CCCOc1ccccc1)c1ccco1 (configuration not stated),8.75% (inactive),–
COc1ccc(CNc2nc(-c3ccc(Cl)cc3)nn2S(=O)(=O)c2ccc(C)cc2)cc1,20.8% (inactive),–
COc1ccc(C(=O)c2oc3ccccc3c2NC(=O)COc2cccc(C)c2)cc1,9.29% [at 9.22 µM] (inactive),–
CC(C)(C)c1ccc(S(=O)(=O)NC(=O)C2(C)CCN2C(=O)CC2CC2)cc1 (configuration not stated),12.9% (inactive),–
COc1ccc(Cn2ccnc2SCC(=O)NCc2ccco2)cc1,0% (inactive),–
O=C(c1ccc(N2CCOCC2)c([N+](=O)[O-])c1)N1CCN(S(=O)(=O)c2cccs2)CC1,1.03% (inactive),–
O=C(Nc1ccc(OC(F)(F)F)cc1)C1CCCN(S(=O)(=O)c2ccc(Br)s2)C1 (configuration not stated),0% (inactive),–
COc1ccccc1N1CCN(c2ncnc3onc(-c4ccc(F)cc4)c23)CC1,–,15.8 µM (active)
O=C(OCC(=O)N1CCOCC1)c1ccc2ccccc2c1,17.2% (inactive),–

SMILES,growth rescue (activation),Potency
Cc1ccc(-n2c(Cc3cccs3)nnc2SCC(=O)OC(C)C)cc1,16.6% (inactive),–
CCc1ccccc1OCCSc1nc(-c2cccs2)nc2cc(=O)[nH]n12,2.88% (inactive),–
COc1cc(C(=O)Nc2ccc(-n3c(C)nc4ccccc4c3=O)cc2)cc(OC)c1OC,0% (inactive),–
S=c1[nH]nc2c3c4c(sc3ncn12)CCCC4,–,4.47 µM (active)
CCOc1ccc(C(=O)NC2CCN(CC(=O)NCc3cccs3)CC2)cc1,-6.15% (inactive),–
O=C(Cn1c(=O)n(Cc2cccs2)c(=O)c2cccnc21)Nc1ccc(F)cc1,-9.45% (inactive),–
CC(C)NC(=O)C1CCC(Cn2c(=O)c3sccc3n(Cc3ccc(F)cc3)c2=O)CC1 (configuration not stated),17.9% (inactive),–
CC(=O)Nc1ccc2nc(SCCOc3cc(C)cc(C)c3)sc2c1,-5.36% (inactive),–
CCN(c1ncnc2c1cnn2-c1ccc(C)cc1)C1CCCCC1,22% (inactive),–
O=C(OCC(=O)N1CCOCC1)c1ccc(N2CCOCC2)c([N+](=O)[O-])c1,7.7% [at 9.22 µM] (inactive),–
Cc1ccc(Sc2ccc(NC(=O)c3ccc(F)cc3)cc2C#N)cc1,-20.1% (inactive),–
COc1cc(C(=O)N2CCN(C(=O)COc3cccc(C)c3)CC2)cc(OC)c1OC,9.38% (inactive),–
CCCN(CCC)CCNC(=O)c1ccc2c(c1)NC(=O)C(CS(=O)(=O)Cc1cccc(Br)c1)N2 (configuration not stated),-2.33% (inactive),–
Cc1ccc(NC(=O)Cn2c(=O)n(-c3ccccc3)c(=O)c3c4c(sc32)CCCC4)cc1,12.7% (inactive),–
CCOC(=O)c1cc(NC(=O)c2ccc(F)cc2)c(=O)n2c1oc1ccccc12,19% (inactive),–
Cc1nnc(SCC(=O)NCCOc2ccc(Cl)cc2)n1-c1ccccc1,14.2% (inactive),–
Cc1ccc2c(N)c(C(=O)c3ccccc3)sc2n1,–,14.1 µM (active)
COCCNC(=O)c1ccc(S(=O)(=O)c2ccc(Cl)cc2)c(NC(C)=O)c1,2.43% (inactive),–
COc1ccc(CNC(=O)C2=Cc3cccc(OC)c3OC2)cc1OC,0% [at 9.22 µM] (inactive),–
COC(=O)c1ccc(CSc2nncn2N)cc1,-10.7% (inactive),–
CC1CCc2c(nc3ncnn3c2Nc2ccc(OC(F)(F)F)cc2)C1 (configuration not stated),-0.0857% (inactive),–
CCCCN(C)c1nnc(NC(=O)Nc2ccc(Br)c(C)c2)s1,22.1% [at 9.22 µM] (inactive),–
CC1Cc2ccccc2N1C(=O)CSc1nnc(C2CC2)n1C (configuration not stated),1.9% [at 9.22 µM] (inactive),–
CCOCCc1nn2c(=O)cc(COC(=O)CNC(=O)c3ccc(C(C)(C)C)cc3)nc2s1,7.41% (inactive),–
CCOC(=O)c1ccc(-n2c(CCC(=O)O)ccc2-c2ccccc2)cc1,–,25.1 µM (active) and 35.5 µM (active)

SMILES,growth rescue (activation),Potency
CCOC(=O)c1ccc2c(c1)N(Cc1cccc(OC)c1)C(=O)c1ccccc1S2(=O)=O,11.1% (inactive),–
CCOc1ccc(Nc2c(S(=O)(=O)c3ccccc3)cnc3ccccc23)cc1,21.1% (inactive),–
COc1ccc(C)cc1Nc1nc2ccccc2c2nnc(C)n12,14.7% (inactive),–
CCOc1ccccc1NC(=O)Cn1c2ncccc2c(=O)n1-c1ccc(C)c(C)c1,0% (inactive),–
CCOC(=O)c1ccc(NC(=O)Cn2c(=O)n(-c3ccc(C)cc3)c(=O)c3c2cnn3C)cc1,3.5% (inactive),–
Cc1ccc(-c2ccc(CN3C(C(C)C)C(=O)N(Cc4cn(CCC5OCCCO5)nn4)CCS3(=O)=O)cc2)cc1 (configuration not stated),–,35.5 µM (active)
Cc1nc(-c2ccc(F)cc2)c(CC(=O)Nc2cc(S(=O)(=O)N3CCCCC3)ccc2C)s1,-16.5% (inactive),–
CCOC(=O)C1CCN(CCC(=O)Nc2cccc(C)c2)CC1,7.09% (inactive),–
COc1ccc(C(=O)NC2(C(F)(F)F)NC(=O)N(CCCc3ccccc3)C2=O)c(OC)c1OC (configuration not stated),–,20 µM (active)
O=C(CSc1oc(-c2ccccc2)nc1S(=O)(=O)c1ccc(Br)cc1)NC1CCCCC1,9.58% (inactive),–
CCc1ccc(NC(=O)c2cnc3c(-c4ccccc4)c(C)nn3c2C)cc1,20.4% (inactive),–
Cc1oc2ncnc(N3CCOCC3)c2c1C(=O)NCCc1ccccc1,20.6% (inactive),–
CC(C)c1ccc(CC(=O)N2CCC2(C)C(=O)NS(=O)(=O)c2ccc(C(C)(C)C)cc2)cc1 (configuration not stated),–,22.4 µM (active)
O=C1CN(C(=O)Nc2ccccc2C(F)(F)F)C(c2ccccc2)c2c(sc3c2CCCC3)N1 (configuration not stated),24.1% (inactive),–
CC1CCC(N2CC(=O)N(CCC3=CCCCC3)C(c3ccc(F)cc3)C2=O)CC1 (configuration not stated),-22.5% (inactive),–
CCC(=O)N1CCc2cc(S(=O)(=O)NC(CC(C)C)C(=O)NCCc3cccc(C)c3)ccc21 (configuration not stated),12.7% (inactive),–
OC(c1ccccc1)c1nc(-c2cnc3ccccc3c2)cs1 (configuration not stated),0% (inactive),–
COc1ccc(-c2nc(S(=O)(=O)c3ccccc3)c(N3CCCCC3)o2)cc1,3.8% (inactive),–
Cc1ccc(-c2nc3c(Cl)cc(C(F)(F)F)cn3c2Cc2cccc(Cl)c2)cc1,28.6% (inactive),–
CCOc1ccc(N(CC)S(=O)(=O)N2CCCC(C(=O)NCc3ccc(SC)cc3)C2)cc1 (configuration not stated),14.4% (inactive),–
Cc1nnc(C)n1-c1ccc(C(=O)Nc2cccc(Br)c2)cc1,3.68% (inactive),–
O=C(Cn1c(-c2cccs2)cc2ccccc21)NCCc1ccc(Cl)cc1,-24.1% (inactive),–
CCOc1cccc(NC(=O)c2ccc(F)c(S(=O)(=O)N(CC)c3cccc(C)c3)c2)c1,10.1% (inactive),–
CCOc1ccc(CCNC(=O)c2ccc3c(c2)sc2nc(-c4ccc(F)cc4)cn23)cc1OCC,19.4% (inactive),–
CCOC(=O)C1=C(NC(=S)NC(=O)c2ccccc2)c2ccccc2CC1(C)C,16.4% (inactive),–

SMILES,growth rescue (activation),Potency
COc1ccc(CC(=O)N2CC(=O)Nc3ccc(Br)cc3C2c2ccc(F)cc2)cc1OC (configuration not stated),-19.6% (inactive),–
COc1ccc(-n2c(=O)c3ccccc3n(Cc3ccccc3Cl)c2=O)cc1,15.2% (inactive),–
CN(c1ccccc1)S(=O)(=O)c1cc(C(=O)Nc2nc3ccccc3[nH]2)ccc1Cl,–,15.8 µM (active)
COc1ccc(CNC(=O)c2ccc3oc(C(C)C)nc3c2)cc1,0% (inactive),–
O=S(=O)(c1ccccc1)N1CCC(c2ccccc2)CC1,0.641% (inactive),–
CCCCCC(=O)Nc1ccc(-c2cn3cccnc3n2)cc1,-7.99% (inactive),–
C=CCn1c(-c2sc(-c3ccccc3)nc2C)n[nH]c1=S,–,35.5 µM (active)
Cc1ccc(NC(=O)CSc2nc3c([nH]c4ccccc43)c(=O)n2-c2ccccc2)c(C)c1,5.4% (inactive),–
CCCCC(=O)Nc1ccccc1N1CCN(c2ccc(F)cc2)CC1,–,22.4 µM (active)
O=C(Nc1ccc2c(c1)OCO2)c1sc2cc(Cl)ccc2c1Cl,11.5% (inactive),–
Cc1ccc(S(=O)(=O)c2nc(-c3cccs3)oc2N2CCCCC2)cc1,12.1% (inactive),–
Oc1ccc(-n2nnnc2SCc2c(F)cccc2Cl)cc1,–,15.8 µM (active)
CC(C)OC(=O)c1ccc(COc2ccc3ccc(=O)oc3c2)o1,–,11.2 µM (active)
CCOc1ccc(C(=O)NCC(=O)N2CCN(c3ccc(C(F)(F)F)cn3)CC2)cc1,15.3% (inactive),–
Cc1cc(C)cc(-n2c(SCC(=O)NCC3CCCO3)nc3c([nH]c4ccccc43)c2=O)c1 (configuration not stated),0% (inactive),–
S=C(Nc1cccc(Br)c1)N1CCn2cccc2C1c1cccnc1 (configuration not stated),14.8% (inactive),–
Cc1ccc(NC(=O)c2cn3c4c(ccc(Cl)c4c2=O)OC(C)C3)cc1C (configuration not stated),8.62% (inactive),–
O=C(/C=C/c1ccc(Cl)c([N+](=O)[O-])c1)c1cccnc1,–,3.16 µM (active)
Cc1ccccc1OCC(=O)Nc1ccc(N2CCN(C(=O)C(C)C)CC2)c(Cl)c1,–,25.1 µM (active)
COc1ccc(OC)c(CNC(=O)Cn2nc(C)c3c(C)n(-c4ccccc4)nc3c2=O)c1,5.84% (inactive),–
Cc1ccc(NC(=O)c2cc(S(=O)(=O)NCCC3=CCCCC3)ccc2F)cc1C,2.32% (inactive),–
O=S(=O)(c1ccc(Br)cc1)c1nnn2c1nc(N1CCOCC1)c1sccc12,3.38% (inactive),–
